In the library only some 2.8% were active in any assay of this set; here they are far more common.
D3 ag: agonists of human D3 dopamine receptor; D3R DiscoveRx beta-arrestin cells, luminescence, 90 min; max activation, %; 410,000 compounds, 0.58% hits; in the data active = max activation above about 30%
Target sequence (P35462 whole entry, looked up): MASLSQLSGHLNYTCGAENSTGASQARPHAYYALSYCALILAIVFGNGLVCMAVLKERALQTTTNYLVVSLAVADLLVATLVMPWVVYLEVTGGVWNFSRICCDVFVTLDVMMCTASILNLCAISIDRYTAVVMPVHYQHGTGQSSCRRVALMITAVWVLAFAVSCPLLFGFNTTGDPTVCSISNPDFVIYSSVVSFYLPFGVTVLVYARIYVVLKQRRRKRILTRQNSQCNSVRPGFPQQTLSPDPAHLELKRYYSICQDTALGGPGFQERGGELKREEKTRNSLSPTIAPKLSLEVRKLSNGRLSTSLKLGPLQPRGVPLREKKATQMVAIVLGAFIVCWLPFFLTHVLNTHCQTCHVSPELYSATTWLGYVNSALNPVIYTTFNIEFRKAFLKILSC
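Agonist-mode cell screen: cells plated at 1500/well and incubated overnight at 37 °C, then exposed to library compounds for 90 min at 37 °C. Detection reagent was added for 30–60 min at room temperature, and luminescence was read.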
LDHA block: blocks human lactate dehydrogenase A; P00338; purified LDHA, NADH/diaphorase-resazurin fluorescence; hits give low values; activity change, % (values are at about 110 or 230 µM); 480,000 compounds, 0.15% hits; AID 1347041; in the data active = activity change below about -30%; inconclusive = mostly about -25% to -30%
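Human LDH5 at 2 nM final in Tris HCl pH 7.4 with 0.06 mM NADH and 0.2 mM pyruvate, reacted 5 minutes at room temperature. Remaining NADH coupled via diaphorase/resazurin; resorufin fluorescence read at 0 and 20 minutes, normalized to enzyme-free and DMSO wells.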
RGS4 inh: human RGS4 inhibition. 390,000 compounds, 0.039% hits. Transcreener GDP fluorescence polarization, RGS4-accelerated GTP hydrolysis. Potency, µM (highest dose often 114 µM), actives largely listed as inhibitors; active = well fitted inhibition curve with a large enough effect; inconclusive = small, poorly fitted or top-dose-only effect; inactive = no such curve, though single readings can be large or run the other way; note: nearly all actives have a fitted effect of over 75% in size
Target sequence (P49798 whole entry, looked up): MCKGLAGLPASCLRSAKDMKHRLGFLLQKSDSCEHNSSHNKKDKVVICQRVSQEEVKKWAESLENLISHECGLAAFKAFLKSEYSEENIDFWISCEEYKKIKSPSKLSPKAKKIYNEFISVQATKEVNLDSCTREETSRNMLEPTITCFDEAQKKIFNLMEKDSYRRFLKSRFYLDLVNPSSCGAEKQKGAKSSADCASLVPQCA
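MLSMR compounds (23 nl, pin-transferred) preincubated 10 min at room temperature with a 500nM (2x) first reagent, then RGS4 at 900nM (2x) plus Transcreener GDP mix added; fluorescence polarization (620/688 nm) read before and after 90 min at 30 °C.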
Akt phos inh: Akt phosphorylation inhibition | Neuro2A IGF-stimulated pAkt S473 HTRF, 20 min; hits give low values | activity change, % for hits at 50 µM | 360,000 compounds, 0.32% hits; in the data active = activity change below about -80%; inconclusive = mostly about -51% to -80%
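Neuro2A cells in DMEM with 0.5% FBS, overnight at 37 deg C, given compound at single 50 µM final, then IGF (6 nM final) for 20 min at 37 deg C. Lysed; phospho-Akt Ser473 by HTRF after 24 h, 665/615 ratio.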
DRD3 antagonist: blocks the human D3 dopamine receptor; P35462; D3R cells, DiscoveRx beta-arrestin luminescence, antagonist mode; hits give low values; max response, negative = inhibition, %; 360,000 compounds, 2.5% hits; in the data active = max response below about -50%; inconclusive = no clear call, values can overlap the other calls
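Cells plated overnight at 1500 cells/well, then exposed to library compounds with dopamine controls for 90 minutes at 37 degrees C. DiscoveRx reagent added for 30–60 minutes at room temperature; luminescence read, quantitative HTS format.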
PI4K2A inh: PI4K2A (human) kinase inhibition. activity change, negative = inhibition, % at 76.9 µM. 420,000 compounds, 0.13% hits. purified PI4K2A, ADP-Glo luminescence, 1 h; hits give low values; in the data active = activity change below about -50%; inconclusive = mostly about -30% to -49%
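ADP-Glo luminescence measured ADP generated by PI4K2A enzyme (4 ug/mL before mixing) with 1.2 mM PI substrate (pre-mix) and 300 microM ATP (pre-mix). Tris pH7.5 buffer with MgCl2, Triton X-100; 1 h reaction at ambient temperature.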
Numbers stand for hits; i = inactive; ? = inconclusive; nt = no result given; [ ] = remark or other dose.

SMILES | D3 ag | LDHA block | RGS4 inh | Akt phos inh | DRD3 antagonist | PI4K2A inh
C=CCc1ccc(OCCCNCc2ccccc2)c(OC)c1 | i | i | i | i | -78.9 | i
COc1ccc(-c2nc(CN3CCCC3c3cc(C)no3)co2)cc1 (stereo not drawn) | nt | i | nt | nt | nt | nt
Cc1ccsc1/C=N/n1c(-c2ccco2)n[nH]c1=S | i | i | i | i | -59 | i
CCOC(=O)c1c(-c2ccccc2)csc1NC(=O)C(C)NCCCN1CCOCC1 (stereo not drawn) | i | -33.7 | i | i | i | i
CCCCN(CC)CCCNC(=O)c1cc2cc3ccc(OC)cc3nc2o1 | i | i | i | i | -72 | i
CN(C)CCC=C1c2ccccc2CCc2ccccc21 | i | i | i | i | i | i
O=C(/C=C/c1ccncc1)N1CCN(Cc2cccc(C(F)(F)F)c2)CC1 | nt | i | nt | nt | nt | nt
CCCCNC(=O)c1sc(=S)n2c1[nH]c(=O)c1ccccc12 | i | i | i | i | -50 | i
O=C(COC(=O)c1ccccc1O)NNC(=O)c1ccc(Br)cc1 | i | i | i | i | -58 | i
Cn1cccc1/C=N/NC(=O)Cn1cnc2ccccc21 | i | i | i | i | -75.3 | i
N#C/C(=C\c1ccco1)C(=O)c1ccccc1 | nt | i | nt | nt | nt | nt
CCCNc1nc(N)nc(-c2cc(Cl)ccc2OC)n1 | i | i | i | -102% | i | i
CC(=O)N1CCc2cc(C(=O)CN3CCN(c4cccc(Cl)c4)CC3)ccc21 | i | i | i | i | -50 | i
O=S(=O)(c1ccc(Cl)cc1)N(CCCN1CCOCC1)Cc1cccs1 | i | i | i | i | -80.4 | i
Cc1ccc(SC2=C(Sc3ccc(C)cc3)C(=O)c3ccccc3C2=O)cc1 | i | i | i | i | -114 | i
CC(NC(=O)Nc1ccc(O)cc1)(C(F)(F)F)C(F)(F)F | i | i | i | i | i | -51.4
O=c1c2cc3c(=O)n(C4CCCCCC4)ccc3nc2ccn1-c1ncn[nH]1 | nt | i | nt | nt | nt | nt
Cc1ccc(OCCn2ccnc2)c(C)c1 | i | i | i | i | i | i
COc1ccc(Br)cc1C=NNC(=O)c1ccncc1 | nt | nt | nt | nt | nt | i
C/C(=N/O)c1cc(C(C)(C)C)c(O)c(C(C)(C)C)c1 | i | i | i | -122.0% | i | i
Cc1c(C(=O)NC(C)CN2CCCCC2)oc2ccccc12 (stereo not drawn) | i | i | i | i | -77 | i
FC(F)(F)c1ccc(CCNC(=S)NC2CC3CCC2C3)cc1 (stereo not drawn) | nt | i | nt | nt | nt | nt
COc1ccc(Cc2nnc(/C=C/c3cccc4ccccc34)o2)cc1 | nt | i | nt | nt | nt | nt
Cc1ccccc1NC(=O)c1ccc(NS(=O)(=O)c2cc(C(C)(C)C)cc(C)c2C)cc1 | i | i | i | i | -57.0 | i
Cc1ccc(CNC(=O)C2c3ccccc3C(=O)N3CCc4ccccc4C23)o1 (stereo not drawn) | i | i | i | -100% | i | i
SMILES | D3 ag | LDHA block | RGS4 inh | Akt phos inh | DRD3 antagonist | PI4K2A inh
CCOC(=O)c1ccc(N2CCN(C(C)=O)CC2)c(NC(=O)c2ccc(CC)cc2)c1 | nt | i | nt | nt | nt | nt
CC(O)CCc1ccc(O)cc1 (stereo not drawn) | i | i | i | i | i | i
COc1ccc(N2C(=O)C(Cl)=C(Oc3cccc(OC)c3)C2=O)cc1 | i | i | i | i | -58.3 | i
CCOc1ccccc1OCCCOc1ccc(C)cc1Br | i | i | i | i | i | i
Cc1cc(C)n(-c2nc3ccccc3nc2Nc2cccc(F)c2)n1 | nt | i | nt | nt | nt | nt
Cc1cc(C)nc(N/N=C/c2cccc(Cl)c2)n1 | i | i | i | i | i | i
Cc1ccc(S(=O)(=O)c2cn(CC(=O)Nc3ccc(Cl)cc3)c3ccc(F)cc3c2=O)cc1C | i | i | i | nt | nt | i
Cc1c(Cc2ccccc2)c(=O)oc2cc(OCCC(C)C)ccc12 | nt | i | nt | nt | nt | nt
COC(=O)Oc1c(Br)c(=O)oc2ccccc12 | i | i | i | i | -82.2 | i
N#C/C(=C\c1ccc(Cl)c([N+](=O)[O-])c1)c1ccccn1 | i | i | i | i | -55 | i
CCn1cnc2c1c(=O)n(CC(=O)N(c1ccccc1)C1CCCCC1)c(=O)n2Cc1ccccc1 | nt | i | nt | nt | nt | nt
COC(=O)Nc1ccc(SCC(=O)c2cccc([N+](=O)[O-])c2)cc1 | i | i | i | i | -60 | i
O=C(O)CCN1C(=O)CC(N2C(=O)/C(=C/c3ccc(Cl)cc3)SC2=S)C1=O (stereo not drawn) | 31.0 | i | i | i | i | i
N#C/C(=C\c1ccc2c3c(cccc13)CC2)c1nc2ccccc2[nH]1 | nt | i | nt | nt | nt | nt
CCN1C(=O)/C(=C/C=C2/SCCN2C)SC1=S | i | i | i[11.4 µM] | i | i | i
Cc1c2cnn(-c3ccccc3)c(=O)c2c(C)n1CCCC(=O)NCc1cccc(Cl)c1 | nt | i | nt | nt | nt | nt
Cn1c(=O)c2c(nc(SCC(=O)O)n2Cc2cccc(Cl)c2)n(C)c1=O | nt | i | nt | nt | nt | nt
COc1cccc(C2C3(C#N)C(N)=NC(OC)(OC)C23C#N)c1 (stereo not drawn) | i | i | i | i | i | i
CCC(NC(=O)NCc1ccccc1)(C(F)(F)F)C(F)(F)F | i | i | i | i | i | i
CCOC(=O)c1c(C)[nH]c(C(=O)COc2ncnc3sc4c(c23)CCC4)c1C | nt | i | nt | nt | nt | nt
COc1ccc2c(Cl)c(C(=O)OCC(=O)Nc3ccccc3F)sc2c1Cl | nt | i | nt | nt | nt | nt
CCS(=O)(=O)N1CCC(C(=O)NCc2cccnc2)CC1 | i | i | i | i | i | i
CCOC(=O)N1CCN(c2nc(SC)nc3sc4c(c23)CC(C)(C)OC4)CC1 | i | i | i | -85.5% | i | i
O=C(CCn1c(=O)oc2cc(Cl)ccc21)Nc1cccc(-c2nnc3n2CCCCC3)c1 | nt | i | nt | nt | nt | nt
O=c1nc2ccccc2c2n1CC(CN1CCN(c3ccccc3F)CC1)N2 (stereo not drawn) | i | i | i | i | -69 | i
SMILES | D3 ag | LDHA block | RGS4 inh | Akt phos inh | DRD3 antagonist | PI4K2A inh
CC(=O)C1=C(O)C(=O)N(c2ccc(S(N)(=O)=O)cc2)C1c1ccc([N+](=O)[O-])cc1 (stereo not drawn) | i | i | i | i | -81 | i
COc1ccc(NS(=O)(=O)c2ccc(NC(=O)c3ccc(Br)cc3)cc2)nn1 | i | i | i | i | i | i
O=[N+]([O-])c1c(Nc2ccccc2)cc(Cl)c2nonc12 | nt | i | nt | nt | nt | nt
COc1ccc(-c2nc3ccccc3nc2-c2ccc(OC)cc2)cc1 | i | i | i | i | i | i
CCCCCSc1nc2c(c(=O)[nH]c(=O)n2C)n1CCCc1ccccc1 | nt | i | nt | nt | nt | nt
CCC(C)NC(=O)c1cc2sc3ccccc3c2s1 (stereo not drawn) | nt | i | nt | nt | nt | nt

From PubChem BioAssay
